Test results taken from PubChem BioAssay AID538 (PCMD, 2006).
About 100 (0.16%) of roughly 62,000 compounds were called active. Shown is part of a subset that was picked to be rich in actives. Values without a mark were called inactive.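 The calls were made as follows: active = inhibition above 20% in each of the two 10-compound mixture wells holding the compound; inactive = the rest.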

The compounds below were run against Complement C1s subcomponent (Homo sapiens) (UniProt P09871) (assay: complement C1s protease inhibitors, primary screen, biochemical, 10-compound mixtures (AID 538;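 also: 0% = enzyme wells lacking compound mixture and 100% = no-enzyme blank wells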)). Conditions: purified C1s, fluorogenic AMC substrate, pooled mixtures; screened at 5 µM (by protocol).
Complement C1s subcomponent (Homo sapiens), sequence (P09871 16-437 limits assumed): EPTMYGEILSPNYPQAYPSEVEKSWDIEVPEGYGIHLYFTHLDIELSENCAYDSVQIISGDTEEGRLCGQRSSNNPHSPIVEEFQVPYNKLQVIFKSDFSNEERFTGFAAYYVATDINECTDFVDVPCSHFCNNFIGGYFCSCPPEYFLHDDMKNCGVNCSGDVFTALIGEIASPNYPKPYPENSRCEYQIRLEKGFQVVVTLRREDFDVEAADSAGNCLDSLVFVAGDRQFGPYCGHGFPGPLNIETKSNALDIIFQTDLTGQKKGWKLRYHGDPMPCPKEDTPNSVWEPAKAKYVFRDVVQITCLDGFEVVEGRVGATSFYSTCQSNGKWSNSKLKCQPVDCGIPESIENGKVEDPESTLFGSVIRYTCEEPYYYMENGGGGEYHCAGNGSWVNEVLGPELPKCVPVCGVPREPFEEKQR
Complement C1s subcomponent (Homo sapiens), sequence (P09871 438-688 limits assumed): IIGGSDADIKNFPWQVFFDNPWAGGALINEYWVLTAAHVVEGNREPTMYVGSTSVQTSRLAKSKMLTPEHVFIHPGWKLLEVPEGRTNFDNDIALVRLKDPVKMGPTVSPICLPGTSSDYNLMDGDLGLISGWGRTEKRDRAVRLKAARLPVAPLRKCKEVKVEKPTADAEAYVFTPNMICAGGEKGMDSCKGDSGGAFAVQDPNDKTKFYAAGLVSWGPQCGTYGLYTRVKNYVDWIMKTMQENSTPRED

Row | Compound | mean inhibition % of two 10-compound mixtures (active compounds read high) [%]
1 | CC(C)COC(=O)c1ccc(NC(=O)C2C3C=CC(C3)C2C(=O)O)cc1 (configuration not stated) | -22.9
2 | Oc1ccc(Cl)cc1/C=N/c1nc2ccccc2[nH]1 | 5.15
3 | Cn1nc(-c2ccc(Cl)cc2)c2cc(C(=O)NCc3ccco3)sc21 | 10.9
4 | CCC/C(O)=C1\C(=O)CC(C)(C)CC1=Nc1ccccc1OC | 9.67
5 | Cc1occc1C(=O)N1CCCc2ccccc21 | -1.12
6 | COc1nc(OC)nc(N(C)CCO)n1 | -12.5
7 | O=S(=O)(/C=C/c1ccccc1)NCCc1ccccn1 | -2.77
8 | CC(C)Nc1nc(N(c2ccccc2)c2ccccc2)nc(-n2ccnc2)n1 | 9.18
9 | CCCCN(C)C(=O)c1ccc2c(c1)N(CC)C(=O)c1ccccc1S2(=O)=O | 5.62
10 | CCCCSc1nnc(-c2ccc(NC(=O)CC)cc2)n1C | 10.2
11 | CC(C)(C)C(=O)CCN1C(=O)C2(OCCO2)c2ccccc21 | 10.6
12 | N#Cc1cccc(NC(=O)CCC2CCCC2)c1 | -2.16
13 | CCN(CC)C(=O)CSc1nnc(-c2cnccn2)n1-c1ccc(C)cc1 | 14.1
14 | Cc1ncc(CC(=O)n2cc(C(=O)c3cc(Cl)ccc3O)cn2)s1 | 8.66
15 | CCN=C1SC(CC(=O)Nc2ccc(C)cc2)C(=O)N1CC (configuration not stated) | -15
16 | COC(=O)C(C)n1cnc2c(nnn2-c2cccc(Cl)c2)c1=O (configuration not stated) | -40.6
17 | Cn1c(=O)c2c(nc(SCC(=O)Nc3ccccc3N3CCCCC3)n2C)n(C)c1=O | -17.6
18 | CC(C)CCNC(=O)C(C)N(C(=O)Cn1nnc(-c2ccc(F)cc2)n1)C1CCCC1 (configuration not stated) | -3.08
19 | O=C(Nc1ccc(Cl)cn1)Nc1cccs1 | 7.83
20 | COCCNC(=O)C(c1ccc(C)o1)N(Cc1ccccc1)C(=O)Cn1nnc2ccccc21 (configuration not stated) | -0.43
21 | Cc1ccccc1-c1ccc(Nc2ccc(C(=O)N3CCOCC3)cc2)nn1 | 16
22 | COc1ccc(-n2c(SCC(=O)NCc3cccs3)nnc2-c2ccoc2C)cc1 | 1.91
23 | CCC(C)(C)NC(=O)C(c1cccn1C)N(Cc1ccc(C)cc1)C(=O)Cn1nnc2ccccc21 (configuration not stated) | -0.485
24 | O=S(=O)(NCCOc1cccc2cccnc12)c1ccc(F)cc1 | 8.29

Row | Compound | mean inhibition % of two 10-compound mixtures (active compounds read high) [%]
25 | C=CCn1c(SCn2nnc3ccccc3c2=O)nnc1-c1ccc(Cl)cc1 | 9.21
26 | O=C(Cn1cnc2c(cnn2-c2ccccc2)c1=O)NCc1ccccc1 | 4.69
27 | Cc1nn(-c2ccccc2)c2[nH]c(C(F)(F)F)cc(=O)c12 | 1.25
28 | C=CCn1c(SCc2csc(C)n2)nc2scc(-c3ccc(C)o3)c2c1=O | -5.96
29 | C=CCn1c(SCC(=O)NC23CC4CC(CC(C4)C2)C3)nc(O)cc1=O | -25.2
30 | Cc1nnc(NC(=O)CCC(=O)N2CCC(C)CC2)s1 | 4.7
31 | COc1cccc(OCC(=O)Nc2ccccc2C(N)=O)c1 | 16.6
32 | COc1ccc(N2C(=O)CN=C2Nc2cccc(C)c2C)cc1OC | 13.9
33 | CC(C)n1c(NCc2c[nH]c3ccccc23)nc2ccccc21 | -7.58
34 | C#CCN1C(=O)C(O)(CC(=O)c2cc(OC)ccc2OC)c2ccccc21 (configuration not stated) | 11.6
35 | CCOC(=O)CCc1c(C)c2ccc(OCc3nn[nH]n3)c(C)c2oc1=O | -25
36 | Cc1cccc(N2CCN(S(=O)(=O)c3ccc4c(c3)c(=O)n(C)c(=O)n4C)CC2C)c1 (configuration not stated) | 12.1
37 | CCCCn1c(SCC(=O)NCC2CCCO2)nc2ccc(N3CCOCC3)cc2c1=O (configuration not stated) | -11
38 | Cc1ccc(C(=O)N(CN2CCCC2=O)c2ccc(F)cc2)cc1 | 5.52
39 | COc1ccc(S(=O)(=O)Nc2c(C)n(C)n(-c3ccccc3)c2=O)cc1 | -40.7
40 | Cc1ccc(S(=O)(=O)n2nc(OC(=O)C(C)(C)C)cc2N)cc1 | -80.6
41 | Cc1ccc2c(c1)c1ncn(CCC3=CCCCC3)c(=O)c1n2C | 2.97
42 | CC(CN1CCCCC1)OC(=O)c1ccccc1Cl (configuration not stated) | 2.23
43 | Cn1c(SCC(=O)N2CCOCC2)nnc1-c1ccc(NC(=O)c2ccccc2F)cc1 | 3.6
44 | COc1ccccc1Nc1nc(N)nc(CN(C)C2CCCCC2)n1 | -40.1
45 | COC(=O)C(C)Sc1ccc2nnc(-c3cccc(F)c3)n2n1 (configuration not stated) | -5.87
46 | CC1CCN(C(=O)Cn2cc(C(=O)c3ccco3)c3ccccc32)CC1 | -1.29
47 | CCOC(=O)c1[nH]c2ccc(C)cc2c1N=C(C)N(C)C | -3.15
